High-throughput results deposited in PubChem BioAssay by several laboratories.
PostGolgi ctrl: growth inhibition of yeast control strain, primary screen, counter-screen for post-Golgi transport modulator project; inhibition, % at 10 µM; efflux-deficient yeast background strain, growth absorbance A615, 16 h; AID 738, 2007; actives 5% (n = 98,000)
Cav32 inh: Cav3.2 calcium influx blockers – cell-based, Fluo-4 calcium fluorescence, FDSS, MLSMR library, primary screen | B-score at 10 µM | Voltage-dependent T-type calcium channel subunit alpha-1H (Homo sapiens), O95180 | actives 4% (n = 100,000) | AID 449739, 2010 | Cav3.2-expressing cells; active compounds read low;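 active = single-dose well whose peak fluorescence ratio is a statistical outlier from its plate by either plate-standardised score or position-corrected B-score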
PostGolgi yeast: phenotypic screen on post-Golgi transport, primary screen. actives 0.9% (n = 98,000). post-Golgi transport phenotypic cell assay. inhibition, % at 10 µM;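 also: yeast cells grown in 1536-well plates; yeast grown about 18 h at 30C before absorbance read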
Pyk2 oligo antag: antagonists of Pyk2 self-association, primary screen, Q293 cells, FERM NanoBiT luminescence, HTS; Protein-tyrosine kinase 2-beta (Homo sapiens), Q14289; active compounds read low; z-score (the deposit names both 25 µM and 10 µM); actives 0.83% (n = 99,000); AID 1347419, 2020;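 active = Z-score of -3 or lower, scaled per plate to the spread of control and sample wells; inactive = z-score above -3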;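 also: negative z-score means lost luminescence so less FERM oligomerization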
Target sequence (Q14289 whole entry, looked up): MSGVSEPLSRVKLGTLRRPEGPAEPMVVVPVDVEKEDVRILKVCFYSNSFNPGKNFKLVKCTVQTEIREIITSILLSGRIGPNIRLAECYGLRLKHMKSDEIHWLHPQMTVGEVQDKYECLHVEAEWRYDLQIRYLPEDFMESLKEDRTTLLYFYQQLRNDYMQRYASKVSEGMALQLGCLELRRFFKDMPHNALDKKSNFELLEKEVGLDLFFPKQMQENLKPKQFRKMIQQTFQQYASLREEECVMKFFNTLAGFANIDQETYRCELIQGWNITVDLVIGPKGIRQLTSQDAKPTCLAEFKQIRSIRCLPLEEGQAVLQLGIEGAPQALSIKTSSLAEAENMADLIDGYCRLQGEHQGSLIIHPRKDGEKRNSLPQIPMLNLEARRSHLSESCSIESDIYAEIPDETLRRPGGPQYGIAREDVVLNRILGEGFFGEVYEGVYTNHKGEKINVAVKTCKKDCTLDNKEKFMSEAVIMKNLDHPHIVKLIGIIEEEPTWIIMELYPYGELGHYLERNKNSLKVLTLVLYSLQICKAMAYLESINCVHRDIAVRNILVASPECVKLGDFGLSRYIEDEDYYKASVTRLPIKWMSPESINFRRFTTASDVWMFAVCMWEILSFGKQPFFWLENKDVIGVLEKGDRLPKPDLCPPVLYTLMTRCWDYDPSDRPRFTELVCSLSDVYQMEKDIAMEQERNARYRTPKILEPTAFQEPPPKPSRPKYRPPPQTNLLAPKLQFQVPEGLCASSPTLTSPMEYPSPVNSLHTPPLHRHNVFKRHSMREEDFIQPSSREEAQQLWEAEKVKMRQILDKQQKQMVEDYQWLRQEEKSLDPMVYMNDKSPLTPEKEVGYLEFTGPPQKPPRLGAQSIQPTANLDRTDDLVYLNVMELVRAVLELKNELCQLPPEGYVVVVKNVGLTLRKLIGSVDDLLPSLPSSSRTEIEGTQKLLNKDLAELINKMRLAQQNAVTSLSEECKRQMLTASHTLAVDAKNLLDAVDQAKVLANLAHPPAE
* hit, by the source's call; . = no result shown. Hits are enriched below; roughly 8% of the tested compounds scored in any of these assays. Rule as the data show it, unless noted: active = inhibition above about 30%; inactive = the rest.

SMILES	PostGolgi ctrl	Cav32 inh	PostGolgi yeast	Pyk2 oligo antag
COc1ccc(Nc2nc(NCCO)nc(N3CCCC3)n2)cc1	.	0.68	.	.
CCn1cc(C2=NOC(C(=O)Nc3cc(OC)c(Cl)cc3OC)C2)c(C)n1 (configuration not stated)	4	0.074	-1	-0.18
COC(=O)c1sc2nc(N3CCCCC3)c3c(c2c1N)CCCC3	25	-0.71	2	-0.4
Cc1nc2ccc(NC(=O)c3cccs3)cc2c(=O)n1Cc1ccc(Cl)cc1	32*	-2.5	-3	0.83
Cc1onc(-c2ccccc2Cl)c1C(=O)OCC(=O)Nc1ccc2c(c1)OCO2	8	-6.3*	-9	-1.6
C#CCNC(=O)C1=C[C@@H](C2CCCCC2)C[C@@H](OCCCCO)O1	.	0.34	.	.
O=C(CCN1C(=O)C2C3C=CC(C3)C2C1=O)NC1CCCc2ccccc21 (configuration not stated)	8	0.019	7	0.18
Cc1ccc(CSCCNC(=O)CSCc2ccc([N+](=O)[O-])cc2)cc1	26	-4.3*	2	0.81
CC1CCCC/C1=N\NS(=O)(=O)c1ccc(Br)cc1 (configuration not stated)	4	-2	2	1.1
Cc1ccc(-c2noc(CN(C(=O)C(c3ccccc3)c3ccccc3)C(C)C)n2)cc1	12	-8.5*	-2	-2.4
Cc1ccc(CN2C(=O)CCC2C(=O)NCCN(CC(C)C)CC(C)C)cc1 (configuration not stated)	7	0.15	17	0.22
Cc1ccc(C(=O)Nc2ccc([N+](=O)[O-])cn2)o1	.	.	.	-0.33
Cc1nn(Cc2ccccc2)c(C)c1NC(=O)c1noc2c1CCc1ccccc1-2	18	-6.3*	-11	.
Cc1sc2ncnc(N3CCN(CCOc4ccc(Cl)cc4)CC3)c2c1C	35*	-0.29	-5	0.44
O=C1NC(=O)C(CC(=O)N(Cc2ccco2)C2(C(=O)NC3CCCC3)CCCCC2)N1 (configuration not stated)	21	.	-4	0.33
COc1ccc(C(=O)Nn2cnc3scc(-c4cccs4)c3c2=O)c(O)c1	24	-9*	2	-1.3
Cc1ccc(Oc2c(C=O)c3ccccc3n2C)cc1	33*	-1.2	7	-1.8
CC(=O)N(Cc1c(C)nn(-c2ccccc2)c1Cl)c1ccc(Cl)cc1	35*	-8.3*	15	-2.8
COc1ccc(-n2nnnc2-c2cnc3cc4c(cc3c2C)OCO4)cc1	1	-0.41	-7	-0.33
COc1ccc2[nH]c(=O)c(CN(Cc3cccnc3)C(=O)Nc3ccccc3)cc2c1	94*	-2.2	105*	-1.7
O=C(C(Sc1ccccc1)c1ccccc1)N1CCN(c2ccccc2F)CC1 (configuration not stated)	16	-4*	5	-2.1
N#Cc1ccc(CSc2nnc(-c3cccc(S(=O)(=O)N4CCCCC4)c3)o2)cc1	20	-7.5*	-10	0.98
CCn1c(COc2ccccc2C)nnc1SCC(=O)CC(=O)Nc1ccccc1OC	-3	-4.9*	-4	1.3
CCOC(=O)c1c(-c2ccc(Cl)cc2)cn2ccccc12	1	0.017	19	-0.1
O=S(=O)(Nc1nc(-c2sccc2Cl)cs1)c1cc(Cl)ccc1Cl	35*	-7.1*	-2	-2.6
SMILES	PostGolgi ctrl	Cav32 inh	PostGolgi yeast	Pyk2 oligo antag
COc1ccc(C(=O)c2ccccc2)c(O)c1	-1	-1.2	-6	2.1
CCO/N=C(/C)c1c(O)c(C)c(-c2ccccc2)n(-c2ccccc2)c1=O	.	-1.2	.	1.2
O=C(C1CCC1)N1CCc2cc(S(=O)(=O)N3CCc4ccccc4C3)ccc21	.	-1.2	.	.
O=C(CCc1nc(-c2ccccc2F)no1)NC1CCCCC1	3	0.49	-4	0.4
CC(C)c1[nH]nc2c1C1(CCN(Cc3ccccc3)CC1)C(C#N)=C(N)O2	6	0.66	-3	0.34
COC(=O)CC1COc2ccccc2N1C(=O)c1ccc(C(C)(C)C)cc1 (configuration not stated)	27	-2.9	17	0.46
O=C(O)C(=O)/C(=C\c1cccc2ccccc12)c1ccc2ccccc2n1	22	-5.5*	3	-0.11
O=C(CSC1CC(=O)N(CC(c2ccccc2)c2ccccc2)C1=O)Nc1ccc(Cl)cc1 (configuration not stated)	41*	-7.4*	11	-1.3
CCN(CC)S(=O)(=O)c1ccc2c(c1)C(=NO)c1cc(S(=O)(=O)N(CC)CC)ccc1-2	.	-5.7*	.	-3*
Cc1ccc(Nc2nc(N)nc(CN3CCN(c4ccccc4)CC3)n2)cc1Cl	30*	-1	16	-0.59
CCC(C)NS(=O)(=O)c1ccc(OCC(=O)N2CCC(C)CC2)cc1 (configuration not stated)	.	0.35	.	0.89
Cc1cccn2c(=O)c3cc(C(=O)NCCCN4CCCC4=O)n(C)c3nc12	-5	-2.6	16	0.84
O=C(Oc1ccc(Cl)c2ccccc12)N1CCCCC1	16	-0.9	4	-0.39
C=CCOc1cccc(C2C(C(=O)c3ccc(C)o3)=C(O)C(=O)N2c2nccs2)c1 (configuration not stated)	15	-5.1*	-10	-0.6
CC(Sc1nc(NCc2ccccc2)nc(N(C)C)n1)C(=O)Nc1ccccc1 (configuration not stated)	16	-3.4*	-9	-1.8
Cc1onc(-c2ccccc2)c1C(=O)Nc1cc(C(F)(F)F)ccc1N1CCOCC1	43*	-5.9*	2	0.1
O=C(Cc1cccs1)N(Cc1ccco1)C1(C(=O)NC2CCCC2)CCCCC1	26	-5.2*	10	-1.7
CCn1cc(C(=O)OCc2ccccc2)c(=O)c2ccc(C)nc21	14	-0.022	9	-0.04
CCOC(=O)Cn1c(S(=O)(=O)Cc2ccccc2Cl)nc(-c2ccccc2)c1-c1ccccc1	16	-7.3*	14	-2.2
CCOC(=O)/C=C(\C)Sc1cc(=O)oc2ccccc12	33*	-0.097	8	-1.2
CN1CC(c2ccccn2)C2(SC(=S)N(Cc3ccccc3)C2=O)C12C(=O)Nc1ccccc12 (configuration not stated)	6	-4.8*	3	0.41
CCOC(=O)c1nnc(-c2cccs2)nc1Oc1ccccc1C(=O)OC	9	-0.77	20	0.45
COc1cc(/C=N/N(C)c2ccccc2)ccc1O	8	-0.038	-4	-3*
O=C(Cn1ncc2c3ccccc3n(Cc3ccc(F)cc3)c2c1=O)N1CCN(c2ncccn2)CC1	18	-2.7	14	-1
CSc1cccc(NC(=O)CN(Cc2ccc(Cl)cc2)S(C)(=O)=O)c1	8	-3.4*	-9	-0.17
SMILES	PostGolgi ctrl	Cav32 inh	PostGolgi yeast	Pyk2 oligo antag
CC(C)(C)c1cc(/C=N/NC(=O)Cc2nc3ccccc3[nH]2)cc(C(C)(C)C)c1O	15	-7.6*	4	0.43
Cc1ccc(-c2nc(CS(=O)(=O)CC(=O)N3CCc4ccccc4C3)c(C)o2)cc1	12	-9*	11	.
COc1ccc(C2C3=C(CC(C)(C)CC3=O)Oc3ncn(CCCn4ccnc4)c(=N)c32)cc1 (configuration not stated)	1	0.54	8	-0.58
CC1(C)CC(=O)C(C=NCC2CCNCC2)=C(O)C1	12	0.76	24	-0.2
CC1(C)CCC23CC[C@]4(C)C(OC2=O)(C3C1)[C@H]1O[C@H]1C1[C@@]2(C)CC[C@@H](O)C(C)(C)C2CC[C@]14C (some centres not stated)	.	-1.7	.	.
Cc1occc1C(=O)NN=C1C2CC3CC(C2)CC1C3	.	-0.46	.	0.75
